The full list was thinned out, with hits kept by preference.
Pf Dd2 inh: Plasmodium falciparum Dd2 growth inhibition. Potency, µM (highest dose often 28.9 µM), actives largely listed as inhibitors. AID 1347417. hit rate 4.3% among 120,000. P. falciparum Dd2 growth, SYBR Green, 72 h; active means well fitted inhibition curve with a large enough effect; further: nearly all actives have a fitted effect of over 65% in size
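Readout: SYBR Green fluorescence, 485 nm excitation, 535 nm emission, after ~16 h lysis at 37C. Before that, Dd2-infected red cells (2.5% hematocrit) grew 72 h with compound, 29 uM top final concentration.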
Each line names hits and unclear results; the compound was inactive in the other large screens.

COc1ccc(NC(=O)c2c(NC(=O)C(F)(F)F)sc3c2CCCCC3)cc1	Pf Dd2 inh 3.2µM
CCC(=O)C1=C(c2ccc(OC)c(OC)c2)N(C(=O)CC)n2c(CC)nnc2S1	Pf Dd2 inh 1.4µM
O=C(Nc1ccc2c(N3CCCCC3)ncnc2c1)c1ccsc1	Pf Dd2 inh 7.1µM
CCOCC(=O)Nc1ccc2ncnc(N3CCCCC3)c2c1	none
COc1ccc(C[C@H](NC(=O)C2=C[C@@H](NC(=O)c3cccnc3)[C@@H](O)[C@H](O)C2)C(N)=O)cc1	none
CNC(=O)c1noc([C@@H]2CC(F)(F)CN2C(=O)Cc2ccccc2)n1	none
CCCC(=O)N1CC(=O)Nc2ccc(Cl)cc2C1c1ccccc1 (stereo not given)	none
O=C(Nc1ccncn1)[C@@H]1C[C@@H](c2ccc(F)cc2)N(Cc2ccccc2)C1	none
Cc1nc(CNC(=O)c2ccc3oc(-c4cccc(F)c4)nc3c2)cs1	none
COc1ccc(C(=O)NCc2nnc3c(-c4nc(C)no4)cccn23)cc1	none
CN(Cc1cc(-c2cccs2)n[nH]1)C[C@@H]1CCCN2CCCC[C@H]12	Pf Dd2 inh 7.08µM
Cn1ccc(C(=O)N2CCC(c3nnc4n3C(C(=O)N3CCN(c5ncccn5)CC3)CC4)CC2)n1 (stereo not given)	none
CCCOCc1cc(CN2CCN(c3ccccc3OC)CC2)c(O)c2ncccc12	Pf Dd2 inh 2.8µM
CN(Cc1ccccc1C(F)(F)F)C1CCc2ccccc21 (stereo not given)	none
C=C[C@H]1CN2CC[C@H]1C[C@@H]2CNC(=O)c1cc(OC)c(OC)c(OC)c1	none
COc1ccc(CN2CC[C@H]3COC(=O)N3c3cc(F)ccc3C2)cc1	none
COc1ccc(NC(=O)O[C@@H]2CO[C@H]3[C@@H]2OC[C@@H]3Nc2nccc(-c3cccc(C#N)c3)n2)cc1	none
CC1CCN(S(=O)(=O)c2ccc(C(=O)Nc3sc4c(c3C(N)=O)CC(C)(C)NC4(C)C)cc2)CC1	none
CN(CC1(C)CCOCC1)C(=O)c1ccc(C#N)cc1	none
COc1cc(NC(=O)c2ccc3c(Cl)c4c(nc3c2)CCC4)cc(OC)c1OC	none
O=C([C@@H]1C[C@H](Oc2ccccc2)CN1C(=O)c1n[nH]c2ccccc12)N1CCOCC1	none
O=C(NC[C@H]1Cn2c(-c3ccc4c(c3)OCO4)cnc2CO1)c1ccc2c(c1)OCO2	none
O=C(Nc1ccc(F)cc1)C1CC(=O)N(c2n[nH]c3cccc(F)c23)C1 (stereo not given)	none
Cc1cccc(C)c1-c1nc(C(=O)NC(C)C)n2ccccc12	Pf Dd2 inh 13µM
O=C(N[C@H]1CCN2C(=O)c3cc(/C=C/c4ccccc4)ccc3NC(=O)[C@H]12)c1cnccn1	none
O=C1NCc2ccccc2CC12CCCN2C/C=C/c1ccccc1 (stereo not given)	none
Cc1ccc(-c2nnc(C3CN(C(=O)c4n[nH]c5ccccc45)CC34CCOCC4)o2)cc1 (stereo not given)	Pf Dd2 inh 8.91µM
O=C1CCCN1CC(=O)N1CCC[C@H](n2c(=O)n(CC3CC3)c3cccnc32)C1	none
CN1CC(=O)N(c2ccc(Cl)cc2)Cc2c(NCc3cccs3)ncnc21	none
c1cncc(CN2CCC(OC3CCN(Cc4ccncc4)CC3)CC2)c1	none
Cc1nn(-c2ccc(F)cc2)c(Oc2ccccc2F)c1CCC(=O)NC(C)C	none
O=C(c1ccncc1F)N1CCCn2ccnc2C1c1ccccc1 (stereo not given)	none
COc1cccc(-c2cn3c(n2)N(C(=O)Cc2ccsc2)CCC3)c1	none
COc1ccc(NC(=O)c2cnn(-c3ccc(F)cc3F)c2C2CCN(C(=O)OC(C)(C)C)CC2)cc1Cl	Pf Dd2 inh 7.9µM
O=C(O)C1CCN(C(=O)N2CC3CC(C2)[C@H]2CCCC(=O)N2C3)CC1 (stereo not given in full)	none
Cc1cc(CNC(=O)c2cc(-c3ccco3)nc3c(Cl)cccc23)no1	Pf Dd2 inh 8.9µM
COc1ccc(-c2[nH]nc3ncc(-c4cccnc4OC)nc23)c(C)c1	none
CC(C)NC(=O)c1nc(-c2cccc(C(F)(F)F)c2)c2cnccn12	Pf Dd2 inh 1.8µM
CC(C)(C)OC(=O)N1CCC(c2c(C(=O)NC3CCN(Cc4ccccc4)CC3)cnn2-c2cccc(F)c2)CC1	none
COCC[C@]1(O)CCN(Cc2cc(F)ccc2-n2cccn2)C[C@H]1C	none
Cn1nc(C2CCCN(C(=O)Cc3ccsc3)C2)n(C2CCCC2)c1=O (stereo not given)	none
COCCNC(=O)CN1CN(c2ccccc2)C2(CCN(C(=O)NC3CCCCC3)CC2)C1=O	none
CCN1C(=O)C(O)(c2c(C)[nH]c3ccccc23)c2ccccc21 (stereo not given)	none
CC1(C)[C@H](Cc2cc(COc3ccccc3)on2)C[C@@H]1NC(=O)Nc1ccccc1	Pf Dd2 inh 10µM
COc1ccc(C(=O)N2[C@@H]3CC[C@H]2CC(NC(=O)c2ccncc2)C3)c(OC)c1 (stereo not given in full)	none
COc1ccc(C(=O)N[C@@H]2CCC[C@@H]2C(=O)N2CCOCC2)cn1	none
CCc1ccc2oc(C(=O)NCC(c3ccc(Cl)cc3)N3CCOCC3)c(C)c2c1 (stereo not given)	Pf Dd2 inh 11µM
C#CCN(C)C(=O)[C@@H](C)C1CC[C@@]2(C)Cc3sc(NC)nc3[C@@H](C)[C@@H]2[C@H]1O (stereo not given in full)	none
CC(=O)Nc1ccc(C(=O)N2CCC3(CC2)CN(C(=O)NC(C)C)Cc2ccccc2O3)cc1	none
CN(Cc1cccc(OC(F)(F)F)c1)Cc1ccccc1C(F)(F)F	none
Cc1cccc(CNC(=O)CN2CC(C)Sc3ccccc32)c1 (stereo not given)	none
COc1c[nH]c(CN2CCCC(Nc3ccc(C(C)C)cc3)C2)cc1=O (stereo not given)	none
Cc1cccc(NC(=O)Cn2nc3n(c2=O)CCCCC3)c1C	none

High-throughput results: PubChem, National Center for Advancing Translational Sciences (NCATS)
